An excerpt weighted towards active compounds, which were near 12% of everything screened.
Sfp PPTase inh = qHTS Assay for Inhibitors of Bacillus subtilis Sfp phosphopantetheinyl transferase (PPTase); 4'-phosphopantetheinyl transferase ffp (Bacillus subtilis), Q9F4F7; Biochemical Sfp PPTase activity, qHTS; Potency, µM, for inactives: largest response in the series, negative = inhibition, usual class: inhibitors; actives 3.5% (n = 310,000);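 further: the enzyme is Sfp with the accession as filed and its product quenches rhodamine fluorescence; 0% = enzyme reaction without inhibitor and -100% = no enzyme wells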
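Compounds were incubated with enzyme (final 15 nM) for 15 min at room temperature before substrate addition started the reaction. Fluorescence at 525 nm excitation, 598 nm emission was recorded immediately and after 30 minutes.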
G9a block = qHTS Assay for Inhibitors of Histone Lysine Methyltransferase G9a; Histone-lysine N-methyltransferase EHMT2 (Homo sapiens), Q96KQ7; G9a H3K9 monomethylation, AlphaScreen, 2 h; Potency, µM (highest dose often 102 µM), inactives show top-dose activity, negative = inhibition, usual class: inhibitors; actives 8.8% (n = 350,000); further: on the % scale 0 is the no-effect control and ±100 the full control effect; nearly all actives have a fitted effect of over 75% in size
Target sequence (Q96KQ7 913-1193 limits assumed): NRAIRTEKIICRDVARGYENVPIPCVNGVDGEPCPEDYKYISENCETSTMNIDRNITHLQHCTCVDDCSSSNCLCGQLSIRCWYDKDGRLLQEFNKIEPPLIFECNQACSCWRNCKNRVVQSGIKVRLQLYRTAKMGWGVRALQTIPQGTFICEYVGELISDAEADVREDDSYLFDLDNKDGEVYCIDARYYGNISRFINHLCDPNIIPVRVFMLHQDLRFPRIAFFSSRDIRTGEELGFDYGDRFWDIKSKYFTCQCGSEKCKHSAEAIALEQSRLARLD
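Enzyme 20 nM + cpd, 15 min RT; add b-H3K9 pep 500 nM / SAM 20 uM; 2 h RT; anti-H3K9me1 Ab 0.5 ug/mL + SA donor / anti-rabbit acceptor beads 20 ug/mL each, 10 min; AlphaScreen read.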
BAZ2B block = qHTS Assay for Inhibitors of BAZ2B | AlphaScreen BAZ2B-H3K14Ac peptide displacement | Potency, µM (highest dose often 114 µM), without a hit: top-dose activity change, negative = inhibition, most hits filed as inhibitors | actives 4.4% (n = 360,000); further: on the % scale 0 is the no-effect control and ±100 the full control effect; nearly all actives have a fitted effect of over 60% in size
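AlphaScreen displacement of biotin-H3(5-23)K14Ac peptide (50 nM final) from BAZ2B (50 nM final) in PBS pH 7.4, 0.01% Tween-20; complex preformed 30 min RT, then compounds (top 110 uM) 30 min RT, beads 20 min dark.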
L3MBTL1 inh = qHTS Assay for the Inhibitors of L3MBTL1; actives 0.66% (n = 230,000); AlphaScreen L3MBTL1–H3K9me1 peptide binding; Potency, µM (highest dose often 57.1 µM), inactives show at the highest dose activity, negative = inhibition, hits mostly inhibitors; AID 485360, 2010; further: on the % scale 0 is the no-effect control and ±100 the full control effect; nearly all actives have a fitted effect of over 60% in size
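First, the protein-peptide complex forms for 30 min at room temperature (L3MBTL1 50 nM, biotinylated H3K9me1 peptide 75 nM). Next, compounds are pin-transferred and incubated 30 min. Finally, AlphaScreen beads are added and read after 30 min.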
JMJD2A Tudor inh = qHTS Assay for Inhibitors of JMJD2A-Tudor Domain; Potency, µM (top dose mostly 114 µM), inactives show at the highest dose activity change, negative = inhibition, most hits filed as inhibitors; AlphaScreen JMJD2A-Tudor / H3K4me3 peptide binding; Lysine-specific demethylase 4A (Homo sapiens), O75164; actives 4.4% (n = 390,000); further: on the % scale 0 is the no-effect control and ±100 the full control effect; nearly all actives have a fitted effect of over 50% in size
HP1b binding inh = HTS for Inhibitors of HP1-beta Chromodomain Interactions with Methylated Histone Tails. Chromobox protein homolog 1 (Homo sapiens), P83916. AlphaScreen HP1-beta / biotin-H3K9me3 peptide binding. Potency, µM (top dose mostly 114 µM), without a hit: at the top dose activity change, negative = inhibition, most hits filed as inhibitors. actives 0.56% (n = 390,000). AID 540317, 2011; further: nearly all actives have a fitted effect of over 70% in size
Target sequence (P83916 whole entry, looked up): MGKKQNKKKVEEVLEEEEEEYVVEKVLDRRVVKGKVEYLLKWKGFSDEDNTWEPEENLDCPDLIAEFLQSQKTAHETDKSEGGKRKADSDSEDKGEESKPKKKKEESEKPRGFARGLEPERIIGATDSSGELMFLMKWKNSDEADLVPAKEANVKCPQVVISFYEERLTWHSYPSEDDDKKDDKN
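HP1-beta protein (50 nM final) preincubated 30 min at room temperature with biotinylated H3(1-18)K9me3 peptide (50 nM) in PBS pH 7.4, 0.01% Tween-20, then compound added for 30 min. AlphaScreen streptavidin donor/nickel chelate acceptor beads (10 ug/mL final), 30 min dark, luminescence read.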
Numbers without * were called inactive; [ ] = dose if it differs, or a comment. The call rests on the fitted dose curve; in most records, active means well fitted curve in the direction sought with a large enough effect; inconclusive means small, poorly fitted or top-dose-only effect, or another doubt; inactive means no such curve, though single readings can be large; an effect the other way counts as inactive or inconclusive. Potency means the concentration at half of the fitted maximal effect.

Results for COc1ccc(CCNC(=O)c2cc(=O)c3cc(C)c(C)cc3o2)cc1OC ?
G9a block: -4%[59 µM]; BAZ2B block: -9%; JMJD2A Tudor inh: -7%; HP1b binding inh: 33%

Results for Cc1cc(Cl)cc(Br)c1OCCCNCC(C)O (centres undefined) ?
Sfp PPTase inh: 11%; G9a block: 3%; BAZ2B block: -17%; L3MBTL1 inh: -3%; JMJD2A Tudor inh: 3%; HP1b binding inh: 47%

What do the screens show for `CCC1=C(OC(=O)N(CC)CC)N2C(=O)OC(=NCCOC)[C@]2(C)[C@H]2C1=CC[C@H]1C(=O)NC(=O)[C@H]12`?
Sfp PPTase inh: 32%

What do the screens show for `COc1ccc(CC(=O)NCc2ccc3c(c2)cc(C)n3C)cc1`?
Sfp PPTase inh: 18%; G9a block: -30%; BAZ2B block: -23%; L3MBTL1 inh: -8%; JMJD2A Tudor inh: -13%; HP1b binding inh: 25%

Results for CCOc1ccc(Nc2nc(Cc3nnc(SCC(=O)NCC4CCCO4)n3C)cs2)cc1 (centres undefined) ?
Sfp PPTase inh: 28µM*; G9a block: -22%[59 µM]; BAZ2B block: inconclusive; L3MBTL1 inh: -4%; JMJD2A Tudor inh: inconclusive; HP1b binding inh: -8%

What do the screens show for `O=C(NCc1ccc2c(c1)CCN2C(=O)c1ccc(F)cc1)c1cc2ccccc2[nH]1`?
G9a block: -13%[59 µM]; BAZ2B block: -13%; JMJD2A Tudor inh: -30%; HP1b binding inh: 15%

How did COc1ccc(-n2sc3ccc(F)cc3c2=O)cc1 do in these assays?
G9a block: 0%[0.501 µM]; BAZ2B block: 8.9µM*; L3MBTL1 inh: -1%; JMJD2A Tudor inh: 11µM*; HP1b binding inh: -5%

How did CCN(CC)c1ccc(NC(=O)C2CCCC2)cc1 do in these assays?
Sfp PPTase inh: -2%; G9a block: 45µM*; BAZ2B block: inconclusive; L3MBTL1 inh: -15%; JMJD2A Tudor inh: inconclusive; HP1b binding inh: -19%

What do the screens show for `CCN(CC)C(=O)CC(c1ccc(N(C)C)cc1)c1c(OC)cc(OC)c2c(-c3ccccc3)cc(=O)oc12` (centres undefined)?
Sfp PPTase inh: -3%; G9a block: -46%[12.7 µM]; BAZ2B block: 20µM*; JMJD2A Tudor inh: 32µM*; HP1b binding inh: inconclusive

What do the screens show for `N#C/C(=C\c1ccc(OCc2ccc(Br)cc2)cc1)C(=O)Nc1cccc(C(=O)O)c1`?
Sfp PPTase inh: -3%; G9a block: inconclusive; BAZ2B block: 56µM*; JMJD2A Tudor inh: 40µM*; HP1b binding inh: -3%

How did COc1cc(CN2CCN(S(=O)(=O)c3ccccc3)CC2)cc(OC)c1OC do in these assays?
Sfp PPTase inh: inconclusive; G9a block: 28µM*; BAZ2B block: inconclusive; L3MBTL1 inh: 5%; JMJD2A Tudor inh: 20µM*; HP1b binding inh: inconclusive

What do the screens show for `COc1ccc(-n2c(SCc3ccccc3F)nc3c([nH]c4ccccc43)c2=O)cc1`?
G9a block: 10%[59 µM]; BAZ2B block: 3%; JMJD2A Tudor inh: 2%; HP1b binding inh: 9%[57 µM]

How did CCOC(=O)c1ccc(NC(=S)NNC(=O)COC)cc1 do in these assays?
Sfp PPTase inh: -8%; G9a block: inconclusive; BAZ2B block: 44%; L3MBTL1 inh: 31%; JMJD2A Tudor inh: -5%; HP1b binding inh: 13%

Results for NC(=S)NC1CCS(=O)(=O)C1 (centres undefined) ?
Sfp PPTase inh: 15%; G9a block: -3%; BAZ2B block: 9%; JMJD2A Tudor inh: 10%; HP1b binding inh: 39%

How did CCOC(=O)c1sc2nc(CSc3ccccc3)nc(N3CCCN(C)CC3)c2c1C do in these assays?
Sfp PPTase inh: 50µM*; G9a block: 45µM*; BAZ2B block: 50µM*; JMJD2A Tudor inh: 14µM*; HP1b binding inh: inconclusive

What do the screens show for `NC(=O)C[C@H](N)c1cn([C@@H](CC(N)=O)C(=O)N2CCNCC2)nn1`?
G9a block: -15%[2.33 µM]; BAZ2B block: inconclusive; L3MBTL1 inh: 0%; JMJD2A Tudor inh: 79µM*; HP1b binding inh: -4%

Results for Nc1cc2nn(-c3ccccc3)nc2cc1Cl ?
Sfp PPTase inh: 40µM*; G9a block: inconclusive; BAZ2B block: -16%; JMJD2A Tudor inh: -9%; HP1b binding inh: 33%

How did O=Cc1ccccc1OCCOc1ccccc1C=O do in these assays?
Sfp PPTase inh: 2%; G9a block: -5%[59 µM]; BAZ2B block: -7%; L3MBTL1 inh: 7%; JMJD2A Tudor inh: -3%; HP1b binding inh: 40%

How did Cc1ccc(C)n1-c1cc(S(=O)(=O)N2CCOCC2)ccc1N1CCCC1 do in these assays?
Sfp PPTase inh: inconclusive; G9a block: inconclusive; BAZ2B block: -8%; L3MBTL1 inh: -12%; JMJD2A Tudor inh: 79µM*; HP1b binding inh: -3%

How did Cc1ccc(C(=O)Oc2ccc(Br)cc2C(=S)N2CCOCC2)cc1 do in these assays?
Sfp PPTase inh: -23%; G9a block: 40µM*; BAZ2B block: -14%; JMJD2A Tudor inh: -21%; HP1b binding inh: inconclusive

Results for Cc1ccc2c(=O)cc(C(=O)N(Cc3ccccc3Cl)C3CCS(=O)(=O)C3)oc2c1 (centres undefined) ?
G9a block: 1%[59 µM]; BAZ2B block: -16%; JMJD2A Tudor inh: -8%; HP1b binding inh: 30%

What do the screens show for `COc1ccc(C(=O)NCc2ccc3c(c2)cc(C)n3C)cc1OC`?
Sfp PPTase inh: 2%; G9a block: inconclusive; BAZ2B block: inconclusive; L3MBTL1 inh: -17%; JMJD2A Tudor inh: -32%; HP1b binding inh: -4%

How did COc1ccc(N2CC(C)Cn3c2nc2c3c(=O)n(Cc3ccc(C)cc3)c(=O)n2C)c(OC)c1 (centres undefined) do in these assays?
Sfp PPTase inh: -14%; G9a block: 35µM*; JMJD2A Tudor inh: inconclusive; HP1b binding inh: -21%

How did COc1ccc(C(=O)Nc2ccc3nc(SCC(=O)N4CCCC4)sc3c2)cc1 do in these assays?
G9a block: 7%[59 µM]; BAZ2B block: -34%; JMJD2A Tudor inh: -11%; HP1b binding inh: 46%

Results for CCN(CC)c1nc(N(CC)CC)[nH]c(=O)n1 ?
JMJD2A Tudor inh: 0%; HP1b binding inh: 32%

What do the screens show for `COc1ccccc1-n1c(=O)c2c3c(sc2n(C)c1=O)CN(C(C)=O)CC3`?
G9a block: -4%[59 µM]; BAZ2B block: 2%; JMJD2A Tudor inh: -3%; HP1b binding inh: 37%

Results for CCOC(=O)c1[nH]cnc1N=Nc1c(O)ccc2ccccc12 ?
Sfp PPTase inh: 14%; G9a block: 50µM*; BAZ2B block: 11µM*; L3MBTL1 inh: -10%; JMJD2A Tudor inh: 79µM*; HP1b binding inh: -31%

How did CC(C)c1ccc(/C=C2\SC(=S)N(CCC(=O)N3CCCCC3CCO)C2=O)cc1 (centres undefined) do in these assays?
Sfp PPTase inh: -18%; G9a block: 45µM*; BAZ2B block: inconclusive; JMJD2A Tudor inh: 13µM*; HP1b binding inh: -38%[57 µM]
